NPR1 antag – antagonists of human natriuretic peptide receptor Npr1; HEK293 hNpr1 GloSensor cGMP, ANP-stimulated luminescence; Potency, µM (top dose mostly 46.3 µM), for inactives: top-dose activity change, negative = inhibition, actives largely listed as inhibitors; actives 1.6% (n = 76,000); AID 1347048; note: % is set by controls: 0 for no effect and ±100 for the full control effect; nearly all actives have a fitted effect of over 60% in size
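Compound pre-incubated 30 min at room temperature on GloSensor-loaded HEK293 cells stably carrying hNpr1 and the pGS-40F cGMP biosensor. Stimulation uses hNppA at 0.1 nM final; luminescence is taken at baseline and 20 min post-agonist.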
FLuc inh – blocks purified firefly luciferase enzyme activity | actives 2.5% (n = 76,000) | P08659 | purified P. pyralis luciferase, luminescence, biochemical | Potency, µM (highest dose often 115 µM), hits mostly inhibitors; active = well fitted curve in the direction sought with a large enough effect; inconclusive = small, poorly fitted or top-dose-only effect, or another doubt; inactive = no such curve, though single readings can be large; an effect the other way counts as inactive or inconclusive; note: % is set by controls: 0 for no effect and ±100 for the full control effect; nearly all actives have a fitted effect of over 65% in size
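Luminescence read by CCD imager after adding enzyme (10nM final) to wells holding compound, titrated in qHTS. Substrates 10uM each D-luciferin and ATP; buffer 50mM Tris acetate pH 7.5, 10mM Mg acetate, Tween-20, BSA.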
NIH3T3 tox – kills NIH 3T3 cells; actives 4.3% (n = 94,000); AID 1345082; Potency, µM (series often up to 96.7 µM), without a hit: top-dose activity change, negative = cytotoxicity, usual class: inhibitors; NIH 3T3 viability, CellTiter-Glo ATP luminescence, 48-72 h; active = well fitted curve in the direction sought with a large enough effect; inconclusive = small, poorly fitted or top-dose-only effect, or another doubt; inactive = no such curve, though single readings can be large; an effect the other way counts as inactive or inconclusive; note: % is set by controls: 0 for no effect and ±100 for the full control effect; nearly all actives have a fitted effect of over 55% in size
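First NIH 3T3 cells are plated at 400 cells/well; next compound is pinned in; then plates incubate 48 or 72 hr at 37 °C; finally CellTiter-Glo is added and luminescence read after 10 min.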
HEK293 tox – cytotoxic compounds in HEK 293 cells; HEK 293 viability, ATP luminescence (CellTiter-Glo), 48-72 h; Potency, µM (titrated, usually from 115 µM), for inactives: at the highest dose activity change, negative = cytotoxicity, hits mostly inhibitors; actives 6.6% (n = 94,000); active = well fitted curve in the direction sought with a large enough effect; inconclusive = small, poorly fitted or top-dose-only effect, or another doubt; inactive = no such curve, though single readings can be large; an effect the other way counts as inactive or inconclusive; note: % is set by controls: 0 for no effect and ±100 for the full control effect; nearly all actives have a fitted effect of over 60% in size
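HEK 293 cells at 250 cells/well were exposed to compounds by pintool transfer for 48 or 72 hr at 37 degree Celsius, 5% CO2. Viability was read as ATP-coupled luminescence with CellTiter-Glo after 10 min at room temperature.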
Npr1 antag conf – hNpr1 antagonism, confirmation assay; actives 76% (n = 1,400); Potency, µM (top dose mostly 57.6 µM), for inactives: top-dose activity change, negative = inhibition, hits mostly inhibitors; HEK293 hNpr1 cGMP GloSensor luminescence, ANP-stimulated; shares compounds with NPR1 antag; AID 1347044; note: nearly all actives have a fitted effect of over 70% in size
Npr2 selectivity – selectivity test of Npr1 antagonists against human Npr2; shares compounds with NPR1 antag; HEK293 hNpr2 GloSensor cGMP luminescence, CNP-stimulated; Potency, µM (titrated, usually from 57.6 µM), inactives show at the highest dose activity change, negative = inhibition, usual class: inhibitors; actives 67% (n = 1,400); AID 1347046; note: nearly all actives have a fitted effect of over 70% in size
FLuc counter – FLuc enzyme inhibition, Npr1 counter-screen; shares compounds with NPR1 antag; actives 0.7% (n = 1,400); purified FLuc enzyme, luminescence, Km substrate; Potency, µM (titrated, usually from 57.6 µM), for inactives: at the highest dose activity change, negative = inhibition, actives largely listed as inhibitors; AID 1347047; active = well fitted curve in the direction sought with a large enough effect; inconclusive = small, poorly fitted or top-dose-only effect, or another doubt; inactive = no such curve, though single readings can be large; an effect the other way counts as inactive or inconclusive; note: series mostly up to about 58 µM; 0% is about no effect
GloSensor ctrl – counter-screen for Npr1 antagonists: GloSensor control cell line; shares compounds with NPR1 antag; Potency, µM (highest dose often 57.6 µM), for the others: at the top dose activity change, negative = inhibition, actives largely listed as inhibitors; HEK293 GloSensor cGMP, SNP-stimulated, luminescence; AID 1347051; actives 69% (n = 1,400); note: % is set by controls: 0 for no effect and ±100 for the full control effect; nearly all actives have a fitted effect of over 70% in size
Starred values were filed as active, the others as inactive; i = inactive; ? = inconclusive; . = no result shown; [ ] = another dose, or the depositor's remark. Compounds with a hit are over-represented: about 11% of the library has one in this group of screens. Unless noted, calls come from the whole dose curve. Potency is the fitted concentration of half-maximal effect.

SMILES	NPR1 antag	FLuc inh	NIH3T3 tox	HEK293 tox	Npr1 antag conf	Npr2 selectivity	FLuc counter	GloSensor ctrl
CCc1cc(N2CCCC(C(=O)c3sccc3C)C2)ncn1 (centres undefined)	7.1µM*	i	-39%	32µM*	7.7µM*	12µM*	3%	7.7µM*
O=C(N[C@H]1CO[C@H]2[C@@H]1OC[C@@H]2Nc1nccc(C2CCCC2)n1)c1ccccc1	28µM*	i	-46%[174 µM]	63µM*	35µM*	35µM*	-7%[86.2 µM]	40µM*
O=C(O)c1ccc(CN2CC[C@H](c3nnc(-c4cccnc4)o3)C2)cc1	2%[70.6 µM]	i	-2%[174 µM]	2%[172 µM]	.	.	.	.
COC(=O)[C@@H]1Cc2ncn(Cc3ccc(Cl)cc3)c2CN1C(=O)c1cccs1	-22%[70.6 µM]	i	?	-10%[172 µM]	-22%[86.2 µM]	-24%[86.2 µM]	2%[86.2 µM]	5%[86.2 µM]
COc1ccc(C(=O)N2CCN(C(=O)c3nnn4c3COC(c3ccc(Cl)cc3)C4)CC2)cc1F (centres undefined)	?	i	-31%	?	24µM*	27µM*	1%	22µM*
O=C(NCc1ccccc1-n1cncn1)C12CNCC1CNC2 (centres undefined)	3%	i	-2%	2%	.	.	.	.
Cc1ccc(C(=O)N2CCC(Cc3nc(-c4ccccc4)no3)CC2)cn1	6.3µM*	i	?	?	4.8µM*	5.4µM*	23%	4.3µM*
CC(C)CNC(=O)N1CC(Oc2ccc(-c3noc(C4CCOCC4)n3)cc2)C1	14µM*	i	?	?	4.8µM*	5.4µM*	-17%	4.3µM*
Cc1cccc(-c2nc3ccc(C(=O)NC4CCCCC4)cc3o2)n1	.	.	-6%	i	.	.	.	.
Cc1cccc(CC(=O)N2CCCN(c3cc(-c4ccc(Br)cc4)[nH]n3)CC2)c1	?	i	32µM*	?	?	24µM*	3%	24µM*
CC1=C(C(=O)OC(C)C)C(c2ccc(C)cc2C)N2C(CC(=O)N3CCCC3)=CSC2=N1 (centres undefined)	?	i	?	?	?	?	-8%	?
CN(C)CCNC(=O)c1nc2nc(-c3ccccc3)c(-c3ccc(O)c(F)c3)cc2n1C	22µM*	i	45µM*	71µM*	35µM*	20µM*	2%[86.2 µM]	-8%[86.2 µM]
CNC(=O)CCn1ncc2cc(OC3CCc4cccc(-c5c(C)noc5C)c43)ccc21 (centres undefined)	-14%[70.6 µM]	i	?	?	.	.	.	.
O=C(CC[C@@H]1CNC(=O)[C@@H]2C[C@H](NC(=O)Nc3ccccc3)CN12)NCc1ccccc1	3%	i	i	i	.	.	.	.
COc1ccccc1-c1cc2c(ccn2C)c(C(=O)NCCc2cnc[nH]2)n1	-2%[70.6 µM]	i	?	?	.	.	.	.
O=C(Nc1cccnc1)c1nc2c(o1)CCN(Cc1ccc(F)cc1F)CC2	32µM*	i	?	?	40µM*	40µM*	-24%[86.2 µM]	35µM*
CCCn1cc(C(=O)NC(C)c2cnn(-c3cccc(F)c3)c2C)c(C)n1 (centres undefined)	2.8µM*	i	-31%	?	4.3µM*	6.1µM*	4%	3.1µM*
Cn1ncc(N2CCCC(CC(=O)N3CCSCC3)C2)cc1=O (centres undefined)	-1%	i	-11%	-3%	.	.	.	.
COc1cccc(NC(=O)N[C@H]2[C@H](O)[C@@H](Oc3ccccc3)[C@@H]3OC[C@H]2O3)c1	7%[70.6 µM]	i	-28%[174 µM]	-7%[172 µM]	.	.	.	.
CC(C)C[C@@H]1N[C@H](C(=O)O)Cc2cn(CC3CC3)c3cccc1c23	?	i	?	?	.	.	.	.
O=C1NC2(CCN(C(=O)c3ccccn3)CC2)COc2ccccc21	?	i	3%[138 µM]	-15%[172 µM]	?	25µM*	-14%[86.2 µM]	12%[86.2 µM]
Cc1ccc(NC(=O)Cn2ccn3nc(-c4ccc(F)cc4)c(CO)c3c2=O)c(C)c1	0%	i	?	?	.	.	.	.
CN(CCc1ccccc1)C(=O)CCC1CCN(c2cc(NC3CC3)ncn2)CC1	11µM*	i	?	35µM*	22µM*	22µM*	-14%	14µM*
Cc1nn2c(c1-c1ccccc1C(N)=O)N(CCCc1ccccc1)CCC2	1.1µM*	i	11µM*	11µM*	2.8µM*	?	0%[86.2 µM]	3.5µM*
Cc1ncsc1CN1CCCCC1c1nc(CCOc2ccc(F)cc2)no1 (centres undefined)	10µM*	i	?	16µM*	22µM*	19µM*	-1%	19µM*
SMILES	NPR1 antag	FLuc inh	NIH3T3 tox	HEK293 tox	Npr1 antag conf	Npr2 selectivity	FLuc counter	GloSensor ctrl
O=C(Nc1ccc(Oc2ccccc2)cc1)O[C@@H]1CO[C@H]2[C@@H]1OC[C@@H]2NC(=S)Nc1cccc2ccccc12	10µM*	i	?	?	5.4µM*	6.9µM*	-12%	6.1µM*
c1csc(-c2ccnc(N[C@H]3CO[C@H]4[C@@H]3OC[C@@H]4NCC3CCCCC3)n2)c1	7.9µM*	i	32µM*	?	11µM*	18µM*	1%[86.2 µM]	9.9µM*
O=[S+]1([O-])NCC2(CCCN(Cc3cccc4ccccc34)C2)Nc2ccccc21 (centres undefined)	2%	i	?	?	.	.	.	.
CN(C)C1CCN(c2ccc(C(=O)N3CCC(N4CCOCC4)CC3)cn2)C1 (centres undefined)	2%	i	i	i	.	.	.	.
CN(C)C(=O)c1cc2c(s1)CCC(C(=O)N1CCN(c3cccc(Cl)c3)CC1)C2 (centres undefined)	?	i	?	?	22µM*	19µM*	2%	15µM*
Fc1ccc(C2Cn3nnc(-c4nc(C5CCCCC5)no4)c3CO2)cc1 (centres undefined)	?	i	-26%	-9%	12µM*	9.7µM*	-1%	-24%
O=C(N1CC(Oc2ccc(-c3nc(-c4ccccc4)no3)cc2)C1)C1(c2ccccc2)CC1	?	i	?	22µM*	?	22µM*	-12%	22µM*
CNC(=O)C1CCN(c2nccc(Nc3ccc(OC)cc3)n2)CC1	.	.	?	-20%[172 µM]	.	.	.	.
CC(=O)N1CCN(c2nc3c(s2)CC(C(=O)NCc2cccc(Cl)c2)CC3)CC1 (centres undefined)	-10%	i	-31%	?	.	.	.	.
